Where “and” joins values, the source holds several entries; their conditions need not be identical. Equal values may be shown once. In all, about 5,500 compounds went through this assay and about 2,000 (36%) were called active. Inconclusive results (about 18%) are left out. Rule as the data show it: active = normalized growth mostly below about 0.91 (no sharp cut-off); inconclusive = no clear call, values can overlap the other calls; inactive = mostly above about 0.92. This is one part of the list.
Assay: chemical genetic growth profiling, strain panel (AID 1159580);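 also: tested at 20 µM; growth read once vehicle control cultures reached saturation at 30 °C; 1 = growth at the plate median or of vehicle wells; lower values mean less growth of the strain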
Settings: S. cerevisiae deletion strains, growth OD

Measured: normalized growth

CC(=O)C1CCC2C3CCC4C[C@H](O)CCC4(C)C3C[C@H](O)C12C (some centres not stated)
inactive: locus YAL013W, strain DEP1, hits give low values 1.03 | locus YAL021C, strain ccr4, hits give low values 0.96 | locus YAL026C, strain drs2, hits give low values 0.984 | locus YAL030W, strain snc1, hits give low values 0.971 | locus YBL061C, strain skt5, hits give low values 0.989 | locus YBR009C, strain hhf1, hits give low values 0.963 | locus YBR021W, strain FUR4, hits give low values 1.02 | locus YBR023C, strain chs3, hits give low values 0.989 | locus YBR171W, strain sec66, hits give low values 0.961 | locus YBR229C, strain ROT2, hits give low values 1.03 | locus YBR231C, strain swc5, hits give low values 0.993 | locus YBR279W, strain paf1, hits give low values 0.98 | locus YCL011C, strain gbp2, hits give low values 0.957 | locus YCL016C, strain dcc1, hits give low values 0.97 | locus YCL029C, strain bik1, hits give low values 1 | locus YCL069W, strain vba3, hits give low values 0.968 | locus YCR088W, strain abp1, hits give low values 0.972 | locus YDL005C, strain med2, hits give low values 0.971 | locus YDL035C, strain GPR1, hits give low values 1.09 | locus YDL040C, strain nat1, hits give low values 0.982 | locus YDL074C, strain BRE1, hits give low values 1.16 | locus YDL101C, strain DUN1, hits give low values 1.02 | locus YDL134C, strain PPH21, hits give low values 1.05 | locus YDL185W, strain tfp1, hits give low values 0.999 | locus YDL192W, strain arf1, hits give low values 1.02 | locus YDR001C, strain nth1, hits give low values 0.956 | locus YDR069C, strain doa4, hits give low values 0.945 | locus YDR101C, strain arx1, hits give low values 1.01 | locus YDR137W, strain rgp1, hits give low values 0.966 | locus YDR150W, strain NUM1, hits give low values 1.04 | locus YDR159W, strain sac3, hits give low values 0.982 | locus YDR162C, strain NBP2, hits give low values 1.04 | locus YDR195W, strain ref2 0.956 | locus YDR297W, strain sur2, hits give low values 0.976 | locus YDR318W, strain mcm21, hits give low values 1.02 | locus YDR334W, strain swr1, hits give low values 0.962 | locus YDR335W, strain msn5, hits give low values 0.982 | locus YDR388W, hits give low values 1.01 | locus YDR392W, strain spt3, hits give low values 0.978 | locus YDR502C, strain sam2, hits give low values 1.01 | locus YEL003W, strain gim4, hits give low values 0.979 | locus YEL037C, strain rad23, hits give low values 0.972 | locus YEL061C, strain CIN8 (second series), hits give low values 0.973 | locus YEL061C, strain CIN8, hits give low values 1.03 | locus YER015W, strain faa2, hits give low values 0.968 | locus YER016W, strain bim1, hits give low values 0.971 | locus YER110C, hits give low values 0.987 | locus YER111C, strain swi4, hits give low values 0.978 | locus YER155C, strain BEM2 (second series), hits give low values 0.979 | locus YER155C, strain BEM2, hits give low values 1.02 | locus YER167W, strain BCK2, hits give low values 1.02 | locus YFR010W, strain ubp6, hits give low values 0.975 | locus YGL078C, strain dbp3, hits give low values 0.995 | locus YGL086W, strain mad1, hits give low values 1.01 | locus YGL167C, strain pmr1, hits give low values 0.96 | locus YGL173C, strain kem1, hits give low values 0.965 | locus YGL227W, strain vid30, hits give low values 0.972 | locus YGL240W, strain doc1, hits give low values 0.984 | locus YGL248W, strain PDE1, hits give low values 1.08 | locus YGL253W, strain hxk2, hits give low values 0.963 | locus YGR078C, strain PAC10, hits give low values 1.07 | locus YGR135W, strain pre9, hits give low values 0.998 | locus YGR252W, strain gcn5, hits give low values 1.06 | locus YHR013C, strain ard1, hits give low values 0.942 | locus YHR027C, strain rpn1, hits give low values 0.971 | locus YHR030C, strain SLT2, hits give low values 1.01 | locus YHR079C, strain IRE1 (second series), hits give low values 1.01 | locus YHR079C, strain IRE1, hits give low values 1.02 | locus YHR094C, strain hxt1, hits give low values 1 | locus YHR129C, strain ARP1, hits give low values 1.04 | locus YHR142W, strain chs7, hits give low values 0.953 | locus YHR200W, strain rpn10, hits give low values 1.01 | locus YIL066C, strain RNR3, hits give low values 1.04 | locus YIL073C, strain SPO22, hits give low values 1.12 | locus YIL125W, strain kgd1, hits give low values 1.01 | locus YIR030C, strain dcg1, hits give low values 1.01 | locus YJL092W, strain hpr5, hits give low values 0.964 | locus YJL095W, strain BCK1 (second series), hits give low values 0.961 | locus YJL095W, strain BCK1, hits give low values 1.07 and 1.01 | locus YJL115W, strain asf1, hits give low values 0.963 | locus YJL129C, strain trk1, hits give low values 0.968 | locus YJL134W, strain LCB3, hits give low values 1.01 | locus YJL154C, strain vps35, hits give low values 0.968 | locus YJL164C, strain tpk1, hits give low values 0.96 | locus YJL166W, strain qcr8, hits give low values 0.975 | locus YJL168C, strain set2, hits give low values 0.987 | locus YJL187C, strain SWE1 (second series), hits give low values 1.04

— PubChem BioAssay AID1159580 (chemical genetic matrix, 2015)
